Bioassay records from PubChem BioAssay.
aDG glyco up: increases alpha dystroglycan glycosylation; Pro5-aDG cells, alpha-DG glycosylation AlphaScreen (IIH6); 0% Pro5, 100% B10-LARGE cell signal; activation, % at 10 µM; 360,000 compounds, 0.22% hits; AID 624168;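 active = activation of at least 8% versus controls, or a plate z-score of at least 8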;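 note: Pro5 are CHO cells carrying HIG-tagged alpha-DG that lacks glycosylation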
APOBEC3A inh: inhibitors of human APOBEC3A DNA deaminase; P31941; inhibition, % at 20 µM; 330,000 compounds, 0.41% hits; recombinant A3A, FAM/TAMRA ssDNA deamination fluorescence;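 active = at least 40% inhibition at 20 µM here, with at most 30% in a related deaminase screen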;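 note: plate controls were A3A with DMSO for no effect and wells lacking A3A enzyme for full effect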
Target sequence (P31941 whole entry, looked up): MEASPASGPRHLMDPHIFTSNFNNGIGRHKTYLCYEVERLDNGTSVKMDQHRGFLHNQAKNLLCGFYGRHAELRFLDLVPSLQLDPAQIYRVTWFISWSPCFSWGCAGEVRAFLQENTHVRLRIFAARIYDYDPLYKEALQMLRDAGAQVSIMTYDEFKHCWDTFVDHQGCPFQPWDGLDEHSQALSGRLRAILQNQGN
rCAG binder: molecules binding r(CAG) RNA repeats; r(CAG) RNA repeat, TO-PRO-1 dye displacement fluorescence; inhibition, % at 3 µM; 370,000 compounds, 1.3% hits; AID 651821;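 active = inhibition above the plate cutoff, the mean of all test compounds on that plate plus 3 SD, cut at about 35% in these data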;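 note: 0% = DMSO alone and 100% = 100 µM mitoxantrone as full dye displacement; higher means more dye released from RNA so lower well fluorescence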
A3G deaminase: blocks human APOBEC3G single-stranded DNA deamination | recombinant A3G, ssDNA deamination FAM/TAMRA fluorescence | inhibition, % at 20 µM | 330,000 compounds, 0.28% hits | AID 493012;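 active = inhibition of at least 40% at 20 µM, with no more than 30% in the related APOBEC3A deaminase screen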;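 note: plate controls were DMSO wells with A3G for no effect and wells lacking A3G enzyme for full effect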
PHOSPHO1 block: PHOSPHO1 (human) inhibition | 290,000 compounds, 1.1% hits | recombinant PHOSPHO1, absorbance phosphatase assay | inhibition, % at 13.3 µM | Q8TCT1; in the data active = inhibition above about 60%
Target sequence (Q8TCT1 whole entry, looked up): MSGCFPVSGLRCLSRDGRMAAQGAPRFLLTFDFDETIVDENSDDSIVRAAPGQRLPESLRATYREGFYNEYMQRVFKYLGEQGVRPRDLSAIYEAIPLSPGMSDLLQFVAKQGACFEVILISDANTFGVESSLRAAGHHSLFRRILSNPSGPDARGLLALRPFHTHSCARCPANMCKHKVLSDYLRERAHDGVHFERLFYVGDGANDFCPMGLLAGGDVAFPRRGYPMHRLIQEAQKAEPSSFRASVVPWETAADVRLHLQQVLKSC
ALR H2O2 inh: human ALR oxidase inhibition via reduced H2O2 | purified ALR, DTT oxidation, H2O2 HRP-luminol luminescence | P55789 | 290,000 compounds, 3.8% hits | inhibition, % (no concentration beside the values);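 active = mean replicate inhibition above about 79%, with every replicate also reaching it, limit read from the data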
Target sequence (P55789 whole entry, looked up): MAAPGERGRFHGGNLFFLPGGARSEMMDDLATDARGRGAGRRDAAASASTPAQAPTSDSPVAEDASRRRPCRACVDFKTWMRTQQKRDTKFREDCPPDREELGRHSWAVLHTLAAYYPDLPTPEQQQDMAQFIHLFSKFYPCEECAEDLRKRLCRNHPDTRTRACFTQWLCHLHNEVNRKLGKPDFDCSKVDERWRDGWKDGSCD
Active calls of the source: *; . = no result shown. Rows were chosen to be rich in hits. Some 5.4% of all compounds tested hit in one or more screens of this group.

SMILES | aDG glyco up | APOBEC3A inh | rCAG binder | A3G deaminase | PHOSPHO1 block | ALR H2O2 inh
Cc1ccc(CN2CCN(c3cccc4[nH]ccc34)CC2)cc1 | -0.1 | -0.2 | 15.1 | -4.5 | . | 99.0*
COc1ccc(C(C2C(=O)CC(C)(C)CC2=O)C2C(=O)CC(C)(C)CC2=O)cc1COCC(F)(F)F | 0.3 | 5.0 | -1.4 | 0.2 | -14.6 | 98.6*
CCOC(=O)[C@@]12CCCC3=C1N(CCC3)C(=O)[C@H]2CC(=O)N1CCC(c2ccccc2)CC1 | . | . | -2.4 | . | . | .
CCOC(=O)c1ccc(N2CSC3=C(C#N)C(c4cccs4)CC(=O)N3C2)cc1 (centres undefined) | 0.0 | -3.4 | 14.8 | -5.1 | 93.7* | 15.1
CCc1nnc(N/N=C/c2c(C)[nH]c3ccccc23)n1N | 0.3 | -5.4 | 3.0 | -4.2 | 43.9 | 98.8*
C=CCn1c(SCC(=O)Nc2ccc(O)cc2)nc2sc(CC)cc2c1=O | -0.1 | -2.7 | 5.8 | -9.2 | 27.0 | 96.7*
CCCc1ccc(-c2c(C)sc(N)c2C#N)cc1 | 0.0 | -1.9 | 11.1 | -2.2 | 16.9 | 91.7*
COC(=O)c1cc(S(=O)(=O)NC2CCC(C)CC2)cn1C (centres undefined) | 0.2 | -4.4 | -1.1 | -5.2 | 64.0* | -0.6
Cc1cc2cc(CNC(=O)C3CCCC3)ccc2n1C | -0.1 | 4.1 | 9.7 | 2.8 | 8.5 | 96.6*
COCCn1c(C)cc(C(=O)CSc2ccc3ccccc3n2)c1C | -0.1 | -0.6 | 4.3 | 22.0 | 68.8* | 63.5
Cn1nnnc1SCc1ccc(Cl)cc1 | -0.2 | -4.6 | 3.8 | -12.3 | 53.2 | .
O=C(CN1C(=O)CCSc2ccccc21)Nc1ccc(Cl)c(Cl)c1 | . | . | 6.3 | . | . | .
Cc1ccc(S(=O)(=O)N2[C@@H](c3ccccc3)C(C(=O)O)=CC[C@H]2c2cccc(Cl)c2)cc1 | 0.0 | -2.7 | 11.8 | -5.9 | . | 9.3
Cc1c(C(=O)Nc2c(C)n(C)n(-c3ccccc3)c2=O)oc2ccc(Cl)cc12 | 0.2 | 1.0 | -2.0 | -0.5 | 70.6* | 4.1
CCCNC(=O)Nc1ccc2c(c1)C(=O)N(C)[C@H]1CC[C@@H](CC(=O)OC)O[C@H]1CO2 | . | . | 14.2 | . | . | .
Cc1nc2c(C(=O)NCc3ccccc3)c[nH]n2c(=O)c1Cl | 0.1 | -2.7 | 41.4* | -9.3 | 47.1 | 1.6
O=C1OC(/C(=C\Nc2ccc(F)cc2F)[N+](=O)[O-])c2ccccc21 (centres undefined) | -0.2 | -2.1 | 1.5 | -0.7 | 40.8 | 97.1*
COc1ccc(NC(=O)C2(C)CCN2C(=O)Cc2ccc(Cl)cc2Cl)cc1OC (centres undefined) | 0.5 | . | -1.3 | . | . | .
Cc1cc(NN)nc(Cc2ccccc2)n1 | 1.4 | -1.5 | -1.2 | -4.1 | -6.8 | 81.4*
NS(=O)(=O)c1ccc(NC(=O)CSc2nc3ccccc3c(=O)n2-c2ccc(Br)cc2)cc1 | . | . | 23.5 | . | . | .
CC[n+]1ccc(C[n+]2ccccc2)c2ccccc21 | -0.1 | . | -0.9 | . | 88.1* | .
O=c1cc(C(F)(F)F)nc(SC/C=C/c2ccccc2)[nH]1 | 0.0 | 0.2 | . | 3.5 | 18.5 | 78.2*
Cc1ccc(Nc2nc(CSc3n[nH]c(N)n3)cs2)cc1 | -0.1 | -2.8 | 5.6 | -6.6 | 38.0 | 97.8*
COC(=O)[C@]12C[C@H](CC(=O)NCCC(C)C)C(=O)N(Cc3ccc(Cl)cc3Cl)C1=C[C@H](COCc1ccccc1)O[C@@H]2C | . | . | 1.4 | . | . | .
CCN1C(=O)/C(=C/N(C)C)c2ccccc21 | 0.8 | -0.2 | 4.3 | 1.2 | 1.0 | 99.2*
SMILES | aDG glyco up | APOBEC3A inh | rCAG binder | A3G deaminase | PHOSPHO1 block | ALR H2O2 inh
CCN(c1ccc(C)cc1C)S(=O)(=O)c1nnc(NC(=O)C(C)C)s1 | 0.2 | 4.7 | 2.3 | -3.5 | 26.5 | -5.6
C=CCn1c(SCC(=O)Nc2cccc3ccccc23)nc(O)c(CC)c1=O | 0.0 | -0.3 | 7.5 | -4.9 | 39.7 | 98.3*
O=C(O)COc1ccccc1/C=N/NC(=O)CSc1nnc(SCc2ccc(Cl)cc2)s1 | 0.0 | 9.1 | 11.7 | -0.8 | 37.0 | .
CC(C)=CCC[C@@]1(C(=O)O)[C@H]2CC=C(CO)[C@@H]1CC/C(C)=C/CC/C(C)=C/C2 | . | . | 6.5 | . | . | .
Cc1ccccc1C(=O)N[C@@H](Cc1cccnc1)C(=O)N1CCC[C@H]1C(=O)NCCc1ccccc1Cl | . | . | -1.0 | . | . | .
COc1ccc(-n2c(SCC(=O)Nc3ccccc3)nc(O)cc2=O)cc1 | -0.2 | -5.3 | 22.9 | -5.6 | 36.8 | 87.7*
CCCC1Nc2ccc(C(=O)O)cc2C2C=CCC12 (centres undefined) | -0.1 | . | . | . | 8.4 | -2.5
O=C(NCCc1ccc(O)cc1)c1ccc(Cl)cc1 | 0.2 | 1.0 | 2.1 | -0.6 | -0.1 | 79.2*
Cn1ccnc1SCc1ccc([N+](=O)[O-])cc1 | -0.3 | 3.9 | 2.8 | -6.2 | 15.4 | 98.5*
CCOC(=O)N1CCN(S(=O)(=O)c2ccc(C(=O)NNc3nc4cc(C)cc(C)c4s3)cc2)CC1 | 0.0 | -1.3 | . | -1.1 | -20.9 | 1.9
O=C(CNC(=O)c1ccccc1)OCC(=O)c1ccccc1Cl | 0.0 | 1.3 | -2.2 | -7.5 | -27.8 | -3.0
Cc1ccc(NC(=O)c2ccccc2)s1 | -0.1 | -1.8 | 6.0 | 16.1 | 20.9 | 95.5*
CCN(CC)CCn1c2c(c(SCC(=O)Nc3nc(C)cs3)nc1=O)CCCC2 | 0.1 | 0.2 | -10.2 | 4.1 | . | 98.0*
CN(C)/N=C/c1c(O)ccc2ccccc12 | -0.1 | -2.4 | 1.1 | -0.8 | 11.8 | -12.5
COc1cc([N+](=O)[O-])cc(/C=N/NC(=O)c2cccnc2)c1O | 0.0 | 8.0 | 8.8 | -0.2 | 3.2 | 3.5
CCOCCCNCC(=O)Nc1ccccc1N1CCOCC1 | -0.1 | 2.2 | -2.9 | -1.1 | 2.8 | 97.0*
CCN(CCNCC(O)COc1ccccc1C(C)C)c1cccc(C)c1 (centres undefined) | -0.2 | -2.4 | -4.9 | 3.7 | 33.0 | 99.1*
CCCc1[nH]nc2c1C(c1ccc(OC(=O)N3CCOCC3)cc1)C(C#N)=C(N)O2 (centres undefined) | 0.0 | -2.1 | -1.8 | -3.4 | 63.3* | 25.7
O=S1(=O)c2ccc(Br)cc2OC[C@@H](c2ccccc2)N1Cc1cn(CCC2OCCO2)nn1 | . | . | 5.2 | . | . | .
COc1ccc(CN(CC#Cc2ccc(C)cc2)C(N)=NC(=O)CCc2ccccc2)c(OC)c1 | . | . | 4.3 | . | . | .
C=CCn1c(SCC(C)=O)nc2scc(-c3ccc(C)o3)c2c1=O | 0.0 | -4.0 | 0.5 | -1.6 | -2.6 | 96.2*
CC(C)S(=O)(=O)N[C@@H]1c2cc3c(cc2[C@H](c2ccccc2)[C@H]1C)OCO3 | . | . | 8.5 | . | . | .
Cc1cccc(C(=O)Nc2ccc(C(=O)Nc3ccc(O)cc3)cc2)c1 | 0.3 | 0.8 | 4.7 | -4.9 | 62.4* | -16.6
